Source: PubChem BioAssay AID651742 (Broad Institute, 2012)
About 780 (14%) of roughly 5,600 compounds were called active. Another 3% or so got no clear call; they are omitted.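 How the source made its calls: active means mean signal decrease across replicates above about 35% based on untreated-well scatter, with enough replicates individually passing (limit read from the data); inconclusive means no rule stated though some were filed; inactive means the rest.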 Only a sample is shown.

test: NIH3T3 cell viability loss – cherry-pick, single point, cytotoxicity control for T. cruzi proliferation inhibitor project, confirmation (AID 651742); conditions: NIH/3T3 viability, CellTiter-Glo ATP luminescence, 90 h; at 8.35 µM; hits give high values;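 further: 0% = median of neutral control wells and 100% = median of positive control wells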

| SMILES | cytotoxicity (signal decrease) |
| --- | --- |
| C[C@@H]1CN([C@@H](C)CO)S(=O)(=O)c2ccc(C#CCC3CCCC3)cc2O[C@H]1CN(C)C(=O)CC1CC1 | 15% (inactive) |
| C[C@H]1CN([C@@H](C)CO)S(=O)(=O)c2ccc(C3=CCCC3)cc2O[C@@H]1CN(C)Cc1ccccc1 | 42.4% (active) |
| C[C@@H]1CN([C@@H](C)CO)C(=O)c2cc(C#Cc3ccccc3)cnc2O[C@H]1CN(C)C(=O)c1ccccn1 | 15.5% (inactive) |
| C[C@@H]1CCCCO[C@@H](CN(C)S(=O)(=O)c2ccc(Cl)cc2)[C@H](C)CN([C@@H](C)CO)C(=O)c2cc(NC(=O)Cc3ccccc3)ccc2O1 | 0.0515% (inactive) |
| C[C@@H]1CCCCO[C@@H](CN(C)Cc2ccc(C(F)(F)F)cc2)[C@@H](C)CN([C@H](C)CO)C(=O)c2cc(NC(=O)Nc3ccccc3)ccc2O1 | -2.03% (inactive) |
| C[C@@H]1CN([C@@H](C)CO)C(=O)c2cc(NC(=O)Nc3ccc(C(F)(F)F)cc3)ccc2O[C@@H](C)CCCCO[C@H]1CN(C)C(=O)c1ccccc1 | 23.5% (inactive) |
| C[C@@H]1CCCCO[C@@H](CN(C)Cc2ccc3c(c2)OCO3)[C@@H](C)CN([C@@H](C)CO)C(=O)c2cc(NC(=O)Nc3ccccc3)ccc2O1 | 6.98% (inactive) |
| Cc1ccc(-c2ccc([C@H]3[C@H](CO)N4CCCCN(Cc5cncnc5)C[C@@H]34)cc2)cc1 | 20% (inactive) |
| COc1ccc(S(=O)(=O)N(C)C[C@H]2Oc3c(NC(=O)Nc4cccc5ccccc45)cccc3C(=O)N([C@@H](C)CO)C[C@H]2C)cc1 | 19.4% (inactive) |
| C[C@H]1CCCCO[C@@H](CN(C)C(=O)NC2CCCCC2)[C@@H](C)CN([C@@H](C)CO)C(=O)c2cc(NS(=O)(=O)c3ccc(Cl)cc3)ccc2O1 | -16.4% (inactive) |
| COc1ccc(CN(C)C[C@H]2Oc3ccc(NS(=O)(=O)c4ccc(Cl)cc4)cc3CC(=O)N([C@@H](C)CO)C[C@H]2C)cc1 | 12.2% (inactive) |
| C[C@@H]1CN([C@H](C)CO)C(=O)Cc2cc(NC(=O)Cc3ccccc3)ccc2O[C@H]1CN(C)Cc1ccc(Oc2ccccc2)cc1 | 1.79% (inactive) |
| O=C(Nc1cc(F)ccc1F)N1CCCCN2[C@H](CO)[C@@H](c3ccc(-c4cncnc4)cc3)[C@H]2C1 | 15% (inactive) |
| COc1ccccc1NC(=O)N1CCCCN2[C@H](C1)[C@H](c1ccc(-c3ccccc3)cc1)[C@@H]2CO | 33.3% (inactive) |
| CC(=O)N1[C@H](CNC(=O)C2CC2)[C@@H](c2ccc(-c3cccc(F)c3)cc2)[C@@H]1CO | 3.63% (inactive) |
| CC(C)CC#Cc1ccc2c(c1)O[C@H](CN(C)Cc1cccnc1)[C@H](C)CN([C@@H](C)CO)S2(=O)=O | 65.8% (active) |
| CC(=O)N(C)C[C@H]1Oc2cc(C#CCN(C)C)ccc2S(=O)(=O)N([C@@H](C)CO)C[C@@H]1C | 4.99% (inactive) |
| Cc1ccc(-c2ccc3c(c2)O[C@H](CN(C)C)[C@@H](C)CN([C@H](C)CO)S3(=O)=O)cc1 | -0.56% (inactive) |
| CCCC#Cc1ccc2c(c1)O[C@H](CN(C)C(=O)CC)[C@@H](C)CN([C@H](C)CO)S2(=O)=O | 17.5% (inactive) |
| C[C@@H]1CN([C@@H](C)CO)C(=O)c2cc(NC(=O)Nc3cccc4ccccc34)ccc2O[C@@H](C)CCCCO[C@H]1CN(C)Cc1ccccc1 | 22.3% (inactive) |

| SMILES | cytotoxicity (signal decrease) |
| --- | --- |
| CCCNC(=O)N1[C@@H]2c3cccc(=O)n3C[C@H]1[C@H](CO)[C@H]2C(=O)NCC(F)(F)F | 19.4% (inactive) |
| C[C@@H]1CCCCO[C@H](CN(C)S(=O)(=O)c2ccc(Cl)cc2)[C@H](C)CN([C@@H](C)CO)C(=O)c2cc(NS(=O)(=O)c3cccs3)ccc2O1 | -18.8% (inactive) |
| C[C@@H]1CN([C@@H](C)CO)C(=O)c2cc(NC(=O)Nc3cccc4ccccc34)ccc2O[C@H]1CN(C)Cc1ccc(Cl)c(Cl)c1 | 35.5% (active) |
| C[C@@H]1CN([C@@H](C)CO)S(=O)(=O)c2ccc(C#Cc3ccccc3)cc2O[C@@H]1CN(C)C(=O)Nc1ccccc1 | 11.7% (inactive) |
| N#C[C@@H]1[C@@H](c2ccc(/C=C/c3ccccc3)cc2)[C@@H](CO)N1C(=O)C1CC1 | 23.9% (inactive) |
| C[C@@H]1CN([C@H](C)CO)S(=O)(=O)c2ccc(C#CC3CCCC3)cc2O[C@@H]1CN(C)C(=O)Cc1ccncc1 | 4.33% (inactive) |
| N#C[C@H]1[C@@H](c2ccc(C3=CCCCC3)cc2)[C@@H](CO)N1C(=O)NC1CCCCC1 | 42.8% (active) |
| Cc1cccc(-c2ccc([C@@H]3[C@@H](CO)N4CCCCN(S(=O)(=O)c5cccs5)C[C@H]34)cc2)c1 | 42.5% (active) |
| CN(C)C(=O)c1ccc(-c2ccc3c(c2)[C@H]2[C@H](CCN2C(=O)c2ccc4c(c2)OCO4)[C@H](CO)N3)cc1 | -2.98% (inactive) |
| CC(=O)N1CC[C@@H]2[C@H](CO)Nc3ccc(C#Cc4ccccc4F)cc3[C@@H]21 | -0.01% (inactive) |
| CCCC#Cc1ccc2c(c1)O[C@@H](CN(C)C(=O)c1ccccc1F)[C@H](C)CN([C@H](C)CO)S2(=O)=O | 19.4% (inactive) |
| C[C@@H]1CN([C@H](C)CO)S(=O)(=O)c2ccc(C3=CCCC3)cc2O[C@H]1CN(C)Cc1ccccc1F | 32% (inactive) |
| Cc1noc(C)c1S(=O)(=O)Nc1ccc2c(c1)C(=O)N([C@@H](C)CO)C[C@@H](C)[C@H](CN(C)S(=O)(=O)c1ccc(Cl)cc1)OCCCC[C@H](C)O2 | -13.7% (inactive) |
| Cc1cccc(-c2ccc([C@H]3[C@@H](CO)N4CCCCN(Cc5cncnc5)C[C@H]34)cc2)c1 | 17.8% (inactive) |
| C[C@@H]1CCCCO[C@@H](CN(C)Cc2ccc(Cl)c(Cl)c2)[C@H](C)CN([C@H](C)CO)C(=O)c2cc(NC(=O)Nc3ccc(F)cc3)ccc2O1 | 3.22% (inactive) |
| C[C@@H]1CCCCO[C@H](CN(C)C(=O)NC2CCCCC2)[C@H](C)CN([C@H](C)CO)C(=O)c2cc(NC(=O)Nc3ccc(F)cc3)ccc2O1 | -12.7% (inactive) |
| C[C@@H]1CCCCO[C@H](CN(C)S(=O)(=O)c2ccc(F)cc2)[C@H](C)CN([C@@H](C)CO)C(=O)c2cc(NS(=O)(=O)c3ccccc3)ccc2O1 | -7.76% (inactive) |
| COc1ccc(CN(C)C[C@H]2OCCCC[C@H](C)Oc3ccc(NC(=O)Nc4ccc5c(c4)OCO5)cc3C(=O)N([C@H](C)CO)C[C@@H]2C)cc1 | 45.5% (active) |
| Cc1ccc(S(=O)(=O)Nc2ccc3c(c2)C(=O)N([C@@H](C)CO)C[C@@H](C)[C@H](CN(C)C(=O)Nc2cccc4ccccc24)OCCCC[C@H](C)O3)cc1 | -10.9% (inactive) |
| C[C@H]1CN([C@@H](C)CO)C(=O)c2cccc(NS(=O)(=O)c3cn(C)cn3)c2O[C@@H]1CN(C)CC1CCCCC1 | -8.55% (inactive) |

| SMILES | cytotoxicity (signal decrease) |
| --- | --- |
| C[C@H]1CCCCO[C@H](CN(C)Cc2ccc(C(F)(F)F)cc2)[C@@H](C)CN([C@@H](C)CO)C(=O)c2cc(NC(=O)C3CCCCC3)ccc2O1 | -5.99% (inactive) |
| C[C@H]1CCCCO[C@@H](CN(C)S(=O)(=O)c2cccs2)[C@@H](C)CN([C@@H](C)CO)C(=O)c2cc(NS(=O)(=O)c3ccc(Cl)cc3)ccc2O1 | 5.91% (inactive) |
| COCC(=O)N1[C@H](CO)[C@@H](c2ccc(C#Cc3ccccc3F)cc2)[C@@H]1C#N | -6.81% (inactive) |
| C[C@@H]1CCCCO[C@H](CN(C)C(=O)CCC(F)(F)F)[C@H](C)CN([C@H](C)CO)C(=O)c2cc(NS(C)(=O)=O)ccc2O1 | 5.17% (inactive) |
| CCN(C[C@H]1[C@H](c2ccccc2)[C@H](CO)N1C(=O)C1CC1)C(=O)NC1CCCC1 | -12.5% (inactive) |
| OC[C@@H]1Nc2ccc(-c3cccc(F)c3)cc2[C@H]2[C@@H]1CCN2Cc1ccncc1 | 9.48% (inactive) |
| C[C@@H]1CCCCO[C@H](CN(C)S(=O)(=O)c2cccs2)[C@H](C)CN([C@H](C)CO)C(=O)c2cc(NS(=O)(=O)c3ccc(F)cc3)ccc2O1 | -5.09% (inactive) |
| C[C@@H]1CCCCO[C@H](CN(C)C(=O)Nc2cccc3ccccc23)[C@H](C)CN([C@H](C)CO)C(=O)c2cc(NS(=O)(=O)c3cccs3)ccc2O1 | 2.6% (inactive) |
| CCC(=O)N1CC[C@@H]2[C@@H](CO)N(C)c3ccc(-c4cccc(OC)c4)cc3[C@@H]21 | -4.46% (inactive) |
| C[C@@H]1CN([C@H](C)CO)S(=O)(=O)c2ccc(-c3cccc(F)c3)cc2O[C@H]1CN(C)S(=O)(=O)c1ccc(F)cc1 | 54.4% (active) |
| CNC[C@@H]1Oc2cc(C#CCC3CCCC3)ccc2S(=O)(=O)N([C@H](C)CO)C[C@H]1C | -4.17% (inactive) |
| O=C(Nc1ccccc1F)N1CCCCN2[C@H](CO)[C@@H](c3ccc(-c4cccnc4)cc3)[C@H]2C1 | 5.63% (inactive) |
| CCS(=O)(=O)N1CCCCN2[C@@H](CO)[C@@H](c3ccc(-c4ccccc4)cc3)[C@@H]2C1 | 18.2% (inactive) |
| COc1ccccc1C#Cc1ccc([C@@H]2[C@H](CO)N3CCCCN(C(=O)C4CC4)C[C@@H]23)cc1 | 17.7% (inactive) |
| COc1ccc(S(=O)(=O)N(C)C[C@H]2OCCCC[C@H](C)Oc3ccc(NS(=O)(=O)c4ccc(F)cc4)cc3C(=O)N([C@@H](C)CO)C[C@@H]2C)cc1 | -16.9% (inactive) |
| CCC(=O)N1CC[C@@H]2[C@@H](CO)N(C)c3ccc(-c4ccc(F)cc4)cc3[C@@H]21 | -22.3% (inactive) |
| C[C@H]1CN([C@@H](C)CO)C(=O)CCCn2cc(nn2)CO[C@H]1CN(C)C(=O)c1ccccc1 | 10.9% (inactive) |
| C[C@@H]1CN([C@H](C)CO)C(=O)CCCn2nncc2CO[C@@H]1CN(C)Cc1ccc(C(=O)Nc2ccccc2N)cc1 | 14.8% (inactive) |
| N#Cc1cccc(-c2ccc([C@H]3[C@H](CO)N4CCCCN(C(=O)Nc5cccc(F)c5)C[C@@H]34)cc2)c1 | 32.4% (inactive) |
| OC[C@@H]1[C@H](c2ccc(C#Cc3ccccc3)cc2)[C@@H]2CN(Cc3cncnc3)CCCCN12 | 41.5% (active) |
